In PubChem BioAssay (Tox21):
Inconclusive results are not listed. Active and inactive are the calls of the source. Unless noted, calls come from the whole dose curve; as a rule, active = well fitted curve in the direction sought with a large enough effect in the repeat runs; inconclusive = weak or mixed curves; inactive = no such curve, though single readings can be large; an effect the other way counts as inactive or inconclusive.

Tests used:
[1] = A CellTox Green Cytotoxicity Assay to monitor cytotoxicity in HepG2 cells - 0 hour (AID 1224882); note: nearly all actives have a fitted effect of over 35% in size
Summary of the method: (§1)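 Read-out is fluorescence of a cyanine dye excluded from live cells that stains DNA of dead HepG2 cells, with signal proportional to cytotoxicity. Plates were read at 0, 8, 16, 24, 32 and 40 h after compound addition.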

[2] = A CellTox Green Cytotoxicity Assay to monitor cytotoxicity in HepG2 cells - 32 hour (AID 1224883); note: nearly all actives have a fitted effect of over 50% in size
Summary of the method: as §1

[3] = A CellTox Green Cytotoxicity Assay to monitor cytotoxicity in HEK293 cells - 8 hour (AID 1224884); note: nearly all actives have a fitted effect of over 35% in size
Summary of the method: (§2)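 Nonlytic real-time cytotoxicity: HEK293 + CellTox Green reagent plated, 5 h preincubation, pintool compound addition (23 nL in DMSO), 37 C for 40 h, fluorescence measured at successive time points.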

[4] = qHTS RealTime-Glo MT Cell Viability Assay in HepG2 cells - 16 hour (AID 1224885); note: nearly all actives have a fitted effect of over 50% in size
Summary of the method: (§3)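 Cells + NanoLuc/prosubstrate dispensed (600 cells/well) → 5 h at 37 C/5% CO2 → compounds in DMSO transferred → 40 h incubation at 37 C, luminescence read at 0, 8, 16, 24, 32, 40 h.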

[5] = qHTS RealTime-Glo MT Cell Viability Assay in HEK293 cells - 24 hour (AID 1224886); note: top concentration of the series differs between compounds; nearly all actives have a fitted effect of over 50% in size
Summary of the method: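 Tox21 10K qHTS, HEK293, 600 cells/well, RealTime-Glo reagent co-dispensed with cells; 5 h preincubation, compound by pintool, 37 C, luminescence at 0–40 h.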

[6] = qHTS RealTime-Glo MT Cell Viability Assay in HEK293 cells - 8 hour (AID 1224887); note: top concentration of the series differs between compounds; nearly all actives have a fitted effect of over 50% in size
Summary of the method: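 Cells were seeded together with NanoLuc luciferase and a prosubstrate that viable cells reduce to a luciferase substrate. After a 5 h incubation at 37 C/5% CO2, compounds were added and luminescence was measured repeatedly during 40 h of treatment.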

[7] = A CellTox Green Cytotoxicity Assay to monitor cytotoxicity in HEK293 cells - 16 hour (AID 1224888); note: nearly all actives have a fitted effect of over 35% in size
Summary of the method: as §2

[8] = qHTS RealTime-Glo MT Cell Viability Assay in HepG2 cells - 0 hour (AID 1224889); note: nearly all actives have a fitted effect of over 50% in size
Summary of the method: as §3

[9] = A CellTox Green Cytotoxicity Assay to monitor cytotoxicity in HepG2 cells - 8 hour (AID 1224890); note: nearly all actives have a fitted effect of over 45% in size
Summary of the method: as §1

[10] = qHTS assay to identify small molecule antagonists of the androgen receptor (AR) signaling pathway using the MDA cell line in the presence of 0.5 nM R1881 - cell viability counter screen (AID 1259242); note: nearly all actives have a fitted effect of over 45% in size
Summary of the method: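 Counter screen for cytotoxicity run in the same wells as the AR antagonist reporter screen: MDA-kb2 cells were treated 16 hr with test compounds and 0.5 nM R1881, then live-cell protease activity was measured by fluorescence.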

[11] = qHTS assay to identify small molecule phospholipidosis (PLD) inducers (AID 1259344; active = well fitted curve in the direction sought with a large enough effect; an effect the other way counts as inactive or inconclusive)
Summary of the method: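 Fluorescent phospholipid staining (LipidTOX Red) measured by automated microscopy in fixed HepG2 cells after 24 h treatment; nuclei counterstained with Hoechst 33342; amiodarone as reference inducer.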

[12] = qHTS assay to identify small molecule HDAC inhibitors (AID 1259364); note: top concentration of the series differs between compounds; nearly all actives have a fitted effect of over 45% in size
Summary of the method: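 Luminescence from a cell-permeant luminogenic class I/II HDAC substrate reports endogenous deacetylase activity in intact HCT-116 cells treated with compounds for 2 h.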

[13] = qHTS assay to identify small molecule HDAC inhibitors - cell viability counter screen (AID 1259365)
Summary of the method: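 Cytotoxicity was gauged in wild-type HCT-116 cells after a brief 2hr treatment with DMSO-dissolved compounds at 37C and 5% CO2, using CellTiter-Glo luminescence developed for 30min at room temperature.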

[14] = qHTS assay to identify small molecule agonists of the sonic hedgehog signaling (Shh) pathway - cell viability counter screen (AID 1259366); note: nearly all actives have a fitted effect of over 50% in size
Summary of the method: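 Stable Gli1-Luc NIH/3T3 clone, 2,000 cells/well. Compound exposure 24hr at 37C. Read-out: CellTiter-Fluor fluorescence.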

[15] = qHTS assay to identify small molecule antagonists of the sonic hedgehog signaling (Shh) pathway - cell viability counter screen (AID 1259367); note: nearly all actives have a fitted effect of over 55% in size
Summary of the method: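 Using CellTiter-Fluor, viability of Gli1-Luc reporter 3T3 cells is read by fluorescence in the wells used for the Shh luciferase assay. Treatment lasts 23 hr with conditioned medium, then reagent 1 hr at 37C.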

[16] = qHTS assay to identify small molecule agonists of the sonic hedgehog signaling (Shh) pathway (AID 1259368; calls by dose curve;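 note: NIH/3T3-derived 3T3Gli1-Luc cells carrying a stable Gli1-driven firefly luciferase reporter; series mostly up to about 92 µM; nearly all actives have a fitted effect of over 15% in size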)
Summary of the method: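 3T3Gli1-Luc (NIH/3T3 clone, stable Gli1-Luc); 4 hr pre-incubation, then cpd in DMSO 24 hr, 37 C/5% CO2; luciferase reagent 30 min RT; luminescence.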

[17] = qHTS assay to identify small molecule antagonists of the sonic hedgehog signaling (Shh) pathway (AID 1259369; calls by dose curve; note: nearly all actives have a fitted effect of over 45% in size)
Summary of the method: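 3T3Gli1-Luc, conditioned-medium-stimulated, 24hr cpd, 37C/5% CO2; Gli1-driven firefly Luc luminescence after 30min RT with luciferase reagent. Cells plated 4hr before cpd.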

[18] = qHTS assay to identify small molecule antagonists of the estrogen receptor alpha (ER-alpha) signaling pathway using the BG1 cell line in the presence of 0.1 nM 17-beta-estradiol - cell viability counter screen (AID 1259241); note: nearly all actives have a fitted effect of over 40% in size
Summary of the method: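 Viability in VM7Luc4E2 cells after 22 hr compound exposure under 0.1 nM 17beta-estradiol stimulation, by CellTiter-Fluor.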

[19] = target: Estrogen receptor (Homo sapiens) (UniProt P03372); test: qHTS assay to identify small molecule antagonists of the estrogen receptor alpha (ER-alpha) signaling pathway using the BG1 cell line in the presence of 0.1 nM 17-beta-estradiol (AID 1259244); note: nearly all actives have a fitted effect of over 50% in size
Sequence of Estrogen receptor (Homo sapiens) (P03372 whole entry, looked up): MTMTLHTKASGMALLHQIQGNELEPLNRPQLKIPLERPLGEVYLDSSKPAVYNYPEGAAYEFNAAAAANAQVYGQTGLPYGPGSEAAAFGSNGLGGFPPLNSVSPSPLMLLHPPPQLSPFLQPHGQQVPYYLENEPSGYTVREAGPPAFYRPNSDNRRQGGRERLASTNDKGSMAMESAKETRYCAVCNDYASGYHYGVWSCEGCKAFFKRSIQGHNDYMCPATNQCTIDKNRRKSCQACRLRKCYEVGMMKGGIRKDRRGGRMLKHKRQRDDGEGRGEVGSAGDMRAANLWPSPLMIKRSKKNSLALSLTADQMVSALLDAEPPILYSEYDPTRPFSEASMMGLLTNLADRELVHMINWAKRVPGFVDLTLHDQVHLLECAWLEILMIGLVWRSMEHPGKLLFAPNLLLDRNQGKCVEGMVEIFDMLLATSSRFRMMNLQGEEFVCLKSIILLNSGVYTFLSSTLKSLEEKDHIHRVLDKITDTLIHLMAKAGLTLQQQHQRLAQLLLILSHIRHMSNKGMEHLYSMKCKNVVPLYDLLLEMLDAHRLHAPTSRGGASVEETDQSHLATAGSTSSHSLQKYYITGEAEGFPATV
Summary of the method: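 Cells: VM7Luc4E2, endogenous ER-alpha, 4x ERE-luc stable. Pre-culture 5 d, phenol red-free, charcoal-stripped FBS. Plated 24 h, compound + E2 0.1 nM final, 22 h 37C/5% CO2. Readout ONE-Glo luminescence.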

[20] = target: Androgen receptor (Homo sapiens) (UniProt P10275); test: qHTS assay to identify small molecule antagonists of the androgen receptor (AR) signaling pathway using the MDA cell line in the presence of 0.5 nM R1881 (AID 1259243); note: nearly all actives have a fitted effect of over 50% in size
Sequence of Androgen receptor (Homo sapiens) (P10275 whole entry, looked up): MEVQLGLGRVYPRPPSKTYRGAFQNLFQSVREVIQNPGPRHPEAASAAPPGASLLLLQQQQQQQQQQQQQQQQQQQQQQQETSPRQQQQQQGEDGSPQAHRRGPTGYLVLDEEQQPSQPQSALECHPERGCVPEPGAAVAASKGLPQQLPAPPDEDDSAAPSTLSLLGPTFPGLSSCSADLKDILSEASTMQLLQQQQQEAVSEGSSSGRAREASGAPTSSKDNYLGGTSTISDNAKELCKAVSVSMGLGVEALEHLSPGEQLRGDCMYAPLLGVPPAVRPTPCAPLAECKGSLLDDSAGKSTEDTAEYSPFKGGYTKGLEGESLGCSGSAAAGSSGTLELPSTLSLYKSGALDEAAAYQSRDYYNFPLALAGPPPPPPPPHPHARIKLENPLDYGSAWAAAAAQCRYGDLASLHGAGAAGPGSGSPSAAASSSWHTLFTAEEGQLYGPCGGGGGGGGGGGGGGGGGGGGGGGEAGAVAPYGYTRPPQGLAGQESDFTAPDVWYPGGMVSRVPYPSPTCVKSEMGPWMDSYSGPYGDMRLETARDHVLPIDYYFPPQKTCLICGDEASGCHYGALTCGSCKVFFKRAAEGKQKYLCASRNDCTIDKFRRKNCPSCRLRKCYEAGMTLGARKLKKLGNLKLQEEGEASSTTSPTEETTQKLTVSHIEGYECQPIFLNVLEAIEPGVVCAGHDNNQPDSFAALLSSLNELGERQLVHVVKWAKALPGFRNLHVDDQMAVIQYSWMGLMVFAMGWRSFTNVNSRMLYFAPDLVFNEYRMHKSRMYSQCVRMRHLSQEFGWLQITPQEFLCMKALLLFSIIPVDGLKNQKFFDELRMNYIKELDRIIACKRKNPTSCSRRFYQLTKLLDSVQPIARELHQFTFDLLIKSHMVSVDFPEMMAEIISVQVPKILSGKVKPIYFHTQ
Summary of the method: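 Luciferase luminescence is the read-out: compounds are tested for suppressing 0.5 nM R1881-driven MMTV reporter activity in MDA-kb2 cells after 16 hr at 37C.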
% is set by controls: 0 for no effect and ±100 for the full control effect.

CC(C)C[C@@H](N)C(=O)O
inactive: cytotoxicity [1] -9.4% [at 15.8 µM] | cytotoxicity increase [2] -8.17% [at 15.8 µM] | cytotoxicity increase [3] -0.255% [at 15.8 µM] | activity change, negative = cytotoxic [4] 2.37% [at 15.8 µM] | activity change, negative = cytotoxicity [5] 1.4% [at 15.8 µM] | activity change, negative = cytotoxicity [6] 7.72% [at 15.8 µM] | activity change [7] 1.15% [at 15.8 µM] | activity change, negative = cytotoxicity [8] 0.397% [at 15.8 µM] | cytotoxicity increase [9] -17.7% [at 15.8 µM] | viability change, negative = cytotoxic [10] -2.1% [at 19 µM] | outcome [11] | activity change, negative = inhibition [12] 7.66% [at 19 µM] | activity change, negative = cytotoxicity [13] -1.99% [at 19 µM] | viability change, negative = cytotoxic [14] -2.88% [at 19 µM] | viability change, negative = cytotoxic [15] 1.81% [at 19 µM] | activity change [16] -0.808% [at 18.9 µM] | activity change, negative = inhibition [17] 18.9% [at 19 µM]

CCN1CCOCC1
inactive: Potency [1] | Potency [2] | outcome [3] | outcome [4] | Potency [5] | Potency [6] | outcome [7] | Potency [8] | outcome [9] | outcome [18] | outcome [10] | Potency [12] | Potency [14] | Potency [15] | outcome [16] | Potency [17]

CCCCCCCCCCOc1cc2c(=O)c(C(=O)OCC)c[nH]c2cc1OCC
inactive: cytotoxicity [1] 9.56% [at 6.97 µM] | cytotoxicity increase [2] -9.18% [at 6.97 µM] | cytotoxicity increase [3] 2.19% [at 6.97 µM] | activity change, negative = cytotoxic [4] 4.28% [at 6.97 µM] | activity change, negative = cytotoxicity [5] 3.7% [at 6.97 µM] | activity change, negative = cytotoxicity [6] 3.87% [at 6.97 µM] | activity change [7] 0.406% [at 6.97 µM] | activity change, negative = cytotoxicity [8] 9.73% [at 6.97 µM] | cytotoxicity increase [9] -1.8% [at 6.97 µM] | viability change, negative = cytotoxic [10] 2.82% [at 8.39 µM] | activity change, negative = inhibition [19] -1.66% [at 8.39 µM] | outcome [11] | activity change, negative = inhibition [12] 0.14% [at 8.39 µM] | activity change, negative = cytotoxicity [13] 9.44% [at 8.39 µM] | viability change, negative = cytotoxic [14] 2.95% [at 8.39 µM] | viability change, negative = cytotoxic [15] 5.79% [at 8.39 µM] | activity change, negative = inhibition [17] 27.8% [at 8.39 µM]

O=C(O)c1cn(C2CC2)c2cc(N3CCNCC3)c(F)cc2c1=O
inactive: Potency [1] | Potency [2] | outcome [3] | outcome [4] | Potency [5] | Potency [6] | outcome [7] | Potency [8] | outcome [9] | outcome [10] | outcome [11] | Potency [12] | outcome [13] | Potency [14] | Potency [15] | outcome [16] | Potency [17]

CCC1C(=O)OCC1Cc1cncn1C (stereo not drawn)
inactive: Potency [1] | Potency [2] | outcome [3] | outcome [4] | Potency [5] | Potency [6] | outcome [7] | Potency [8] | outcome [9] | outcome [10] | outcome [19] | outcome [11] | Potency [12] | outcome [13] | Potency [14] | Potency [15] | outcome [16] | Potency [17]

CCOc1ccc2nc(S(N)(=O)=O)sc2c1
inactive: Potency [1] | Potency [2] | outcome [3] | outcome [4] | Potency [5] | Potency [6] | outcome [7] | Potency [8] | outcome [9] | outcome [10] | outcome [19] | outcome [11] | Potency [12] | outcome [13] | Potency [14] | Potency [15] | outcome [16] | Potency [17]

Cc1ccc(-c2ncc(Cl)cc2-c2ccc(S(C)(=O)=O)cc2)cn1
inactive: Potency [1] | Potency [2] | outcome [3] | outcome [4] | Potency [5] | Potency [6] | outcome [7] | Potency [8] | outcome [9] | outcome [10] | Potency [20] | outcome [19] | outcome [11] | Potency [12] | outcome [13] | Potency [14] | outcome [16] | Potency [17]

Nc1c2c(nc3c1CCC3)CCCC2
inactive: Potency [1] | Potency [2] | outcome [3] | outcome [4] | Potency [5] | Potency [6] | outcome [7] | Potency [8] | outcome [9] | outcome [10] | Potency [20] | outcome [19] | outcome [11] | Potency [12] | outcome [13] | Potency [14] | outcome [16]
